In the library only some 7.9% were active in any assay of this set; here they are far more common.
MARV entry inh: inhibitors of Marburg virus binding or cell entry; Potency, µM (doses to about 37.8 µM), inactives show at the highest dose activity change, negative = inhibition, most hits filed as inhibitors; 1.8% of 300,000 active; Marburg virus pseudotyped entry inhibition, cell reporter; AID 540276; calls by dose curve; tested in HEK293 cells; also: potency is read from the fitted curve at half-maximal effect
HCV inhibitor: blocks hepatitis C virus. 3.4% of 340,000 active. Potency, µM (titrated, usually from 41.8 µM), inactives show top-dose activity change, negative = inhibition, hits mostly inhibitors. Huh7.5.1 HCVcc-Cre infection, luciferase reporter, 44 h; active = well fitted inhibition curve with a large enough effect; inconclusive = small, poorly fitted or top-dose-only effect, or another doubt; inactive = no such curve, though single readings can be large or run the other way; also: potency is read from the fitted curve at half-maximal effect
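Cells seeded at 1,000/well and cultured 4 h, then compounds added followed by HCVcc-Cre virus (~0.5 moi). After 44 h further culture, luciferase substrate was added, plates held 15 min at room temperature, and luminescence read for 15 sec.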
LASV entry inh: Lassa virus entry inhibition; Potency, µM (doses to about 37.9 µM), for inactives: at the top dose activity change, negative = inhibition, most hits filed as inhibitors; Lassa virus pseudotype entry inhibition, cell reporter; 1.2% of 300,000 active; calls by dose curve; tested in HEK293 cells; also: potency is read from the fitted curve at half-maximal effect; nearly all actives have a fitted effect of over 50% in size
FMDV antiviral: blocks foot and mouth disease virus | FMDV antiviral cell-based qHTS | Potency, µM (highest dose often 57.9 µM), without a hit: at the highest dose activity change, negative = inhibition, actives largely listed as inhibitors | 1.2% of 410,000 active | AID 1159524; calls by dose curve; tested in HEK293T cells; also: read-out not given here; potency is read from the fitted curve at half-maximal effect; nearly all actives have a fitted effect of over 45% in size
HCMV inh: blocks human cytomegalovirus replication | HFF cells, HCMV-luciferase reporter, 72 h; hits give low values | activity change, negative = inhibition, % at 57.5 µM | 4.5% of 410,000 active; in the data active = activity change below about -60%; inconclusive = no clear call, values can overlap the other calls; inactive = above about -39%
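Two-dose cell screen: HFF monolayers treated with compounds and infected with luciferase-expressing HCMV at 1 PFU/cell, 72 h at 37C, then lysed for luciferase measurement.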
The depositor's hits bear a star; ? = inconclusive; nt = no result given; ! = a repeat was not active; [ ] = remark or other dose. % is scaled to controls: 0 for no effect and ±100 for the full control effect.

SMILES	MARV entry inh	HCV inhibitor	LASV entry inh	FMDV antiviral	HCMV inh
Cc1ccc(N2NC(=O)/C(=C\c3cc4c(cc3[N+](=O)[O-])OCO4)C2=O)cc1C	5%	7%	-7%	13µM*	102
CCOC(=O)c1sc(NC(=O)c2ccccc2)cc1C	?	?	?	36%	28
COc1ccc(C2/C(=C(\O)c3cccc(OC)c3)C(=O)C(=O)N2c2ccccn2)cc1 (stereo not drawn)	20%	6%	-4%	-21%	-107*
COc1ccc(-c2nc3c(c(SCC(=O)Nc4cccc(O)c4)n2)Cc2c(CO)cnc(C)c2O3)cc1	nt	?	?	-17%	-63*!
Cc1nc2ccccc2n1CCc1nc2c3ccccc3nc(SCC(=O)Nc3cccc(C(F)(F)F)c3)n2n1	nt	nt	-5%[46.1 µM]	0%	-61*
COc1ccc(OCC(O)CN(C)C(=O)/C=C/c2cccc([N+](=O)[O-])c2)cc1 (stereo not drawn)	0%[46.1 µM]	-7%	7%	-23%	-78*
Cc1nn(-c2ccccc2)c(Cl)c1C(=O)OC(C)C(=O)Nc1ccc2c(c1)OCO2 (stereo not drawn)	-1%	-24%	-7%	-21%	-19
N#CCCCSc1nnnn1-c1cc(C(F)(F)F)cc(C(F)(F)F)c1	2%[14.2 µM]	nt	nt	nt	nt
Nc1c2c(nc3sc4c(c13)CCCC4)CCCCC2	7%	?	?	-19%	56
CCOc1cccc(-c2cc(C(=O)N/N=C/c3ccc(OC)c(CN4CCOCC4)c3)c3ccccc3n2)c1	8.2µM*	-13%	?	9%	0
O=C(c1cnn(-c2nccc(-c3ccccc3C(F)(F)F)n2)c1C1CC1)N1CCN(CCO)CC1	nt	nt	nt	-7%	nt
CC(C)CN1C(=O)/C(=C/c2cccs2)NC1=S	?	7%	-7%	-8%	-63*
Cc1ccc(Cl)cc1N1CCN(C(=O)CCS(=O)(=O)c2ccc3c(c2)NC(=O)CO3)CC1	nt	11µM*	nt	-27%	?
CCN1CC2=C(OC(N)=C(C#N)C2c2cccs2)/C(=C/c2cccs2)C1 (stereo not drawn)	?	22µM*	?	28µM*	2
Cc1cccc(NC(=S)N(CCCN2CCOCC2)Cc2cn(C)c3ccccc23)c1	?	-25%	?	-8%	-89*
O=C(CCC1CCCC1)N[C@@H](Cc1ccc(O)cc1)C(=O)O	nt	-7%	nt	-3%	7
Cc1ccc2c(c1)NC(=O)C(CC(=O)NC1CCCCC1C)O2 (stereo not drawn)	1%	7%	-8%	-19%	-8
CCCCC(=O)NCCNc1nc2c(c(=O)n(C)c(=O)n2C)n1Cc1ccc(F)cc1	?	-13%	9.2µM*	-29%	1
COc1cccc(-n2nnc3c(=O)n(Cc4ccc(Cl)cc4)cnc32)c1	2%	-19%	?	31%	7
C/C(=N\Nc1ccc(S(N)(=O)=O)cc1[N+](=O)[O-])c1ccc2c(c1)OCO2	?	?	-1%	35µM*	?
N#CC(C#N)=C1C=CC=CN1/C(=C\c1ccco1)C(=O)c1ccc(Br)cc1	6.3µM*	?	?	10µM*	-97*
COc1cc(/C=N/NC(=O)c2cccc(NC(=O)c3ccccc3C)c2)ccc1O	-26%[46.1 µM]	-12%	-3%[46.1 µM]	-17%	14
CSC1=NC=C(C#N)C2=NC(c3ccc(Cl)cc3)NN12 (stereo not drawn)	nt	nt	nt	1%	nt
OC(COc1ccc(CNCCc2ccccc2F)cc1)CN1CCCCC1 (stereo not drawn)	2.3µM*	?	?	-10%	-33
CCc1noc(C)c1C(=O)Nc1nc(-c2ccc(Cl)cc2Cl)cs1	?	10µM*	-10%	?	-37
SMILES	MARV entry inh	HCV inhibitor	LASV entry inh	FMDV antiviral	HCMV inh
COc1ccc(NC(=O)c2ccc(-c3ccc([N+](=O)[O-])cc3)o2)cc1OC	?	?	?	?	-72*
C#CCNC(=O)C1CCN(c2cc(C)nc(-c3ccccc3)n2)CC1	20%[46.1 µM]	-29%	0%	10%	-95*
COc1ccc(COCC(O)CN2CCN(S(=O)(=O)c3ccc(C(C)C)cc3)CC2)cc1 (stereo not drawn)	?	?	?	-26%	0
Cc1cc(C)c(CSc2ncc(-c3ccc([N+](=O)[O-])cc3)[nH]2)c(C)c1	?	11µM*	0%	0%	-13
CCOc1ccc(CN(CC)C(=O)c2ccc3c(c2)[nH]c(=O)c(=O)n3CC)cc1OC	23%[46.1 µM]	?	nt	-4%	-5
CC(C)(C)c1ccc(-c2cc(C(=O)NNC(=O)Nc3ccccc3)c3ccccc3n2)cc1	?	?	5.6µM*	?	95
COc1ccc(Br)c(/C=N/NC(=O)COc2ccc(-c3ccccc3)cc2)c1	4%[46.1 µM]	7.9µM*	-8%	7%	16
CCCC(=O)NC(c1cccs1)c1cc(Cl)c2cccnc2c1O (stereo not drawn)	3.5µM*	3.2µM*	?	-21%	-114*
COc1ccc(C2/C=C\CN(C(=O)C3CC3)[C@H](Cc3ccccc3)C(=O)N2Cc2ccc(F)cc2)cc1 (stereo partly drawn)	nt	-10%[8.37 µM]	nt	0%	nt
CCOC(=O)[C@]12Cc3ccc(C)cc3[C@H]1N(C1CCCCC1)C(=O)c1cc(OC)ccc12	nt	nt	nt	28µM*	-103*
O=C(NCC(c1cccs1)N1CCOCC1)c1cc(-c2ccc(F)cc2)nc2ccccc12 (stereo not drawn)	?	7.1µM*	nt	-18%	20
COc1ccc(C2=Nc3ccccc3N(C(=O)c3ccc4ncccc4c3)C2C(=O)NC2CCCC2)cc1 (stereo not drawn)	nt	nt	nt	41%	-78*
COc1ccccc1NS(=O)(=O)c1cc(NC(=O)c2ccc3ccccc3n2)ccc1Cl	?	-1%	5%	64%	18
N#CC1=C(N)N2C(=C(C#N)C1c1ccc(Br)cc1)Nc1ccccc12 (stereo not drawn)	9.2µM*	6.3µM*	?	?	-100*
O=C(COC(=O)c1cc(Br)ccc1Cl)NC(=O)NCc1ccccc1	-3%[46.1 µM]	5%	-5%	2%	-5
CCc1nc2sc3c(c2c(=O)n1NC(=O)CCl)CCCC3	-25%	?	2%	?	-74*
Cc1cc(C(=O)NC2CCCc3c2cnn3-c2ccc(C)c(C)c2)n(C)n1 (stereo not drawn)	nt	8.9µM*	nt	?	-99*
CCCCS(=O)(=O)c1oc(-c2ccc(F)cc2)nc1S(=O)(=O)c1ccccc1	?	nt	?	32µM*	-99*
Cc1ccc2c(c1)C(c1ccc(F)cc1)N(C(=O)c1ccc(S(=O)(=O)N3CCCCC3)cc1)CC(=O)N2 (stereo not drawn)	?	nt	-22%[46.1 µM]	-14%	4
CC(C)NS(=O)(=O)c1ccc(NC(=O)CCc2ccccc2)cc1	18%	-22%	10%	-15%	-14
O=C(c1cncs1)N(Cc1cc2cc3c(cc2nc1N1CCOCC1)CCC3)CC1CCCO1 (stereo not drawn)	nt	nt	nt	11%	nt
O=C(Nc1ccc(Oc2cccnc2)cc1)C1CCN(Cc2cccc(Cl)c2)CC1	nt	?	nt	-12%	-79*
Cc1ccn2c(C(=O)c3ccc(Cl)cc3)cnc2c1	?	?	18µM*	-12%	33
Cc1cccc(NC(=O)NCc2ccc3[nH]c(C)cc3c2)c1	nt	16%	nt	30%	6
CC(C)n1cc(CN2CCCC(C(=O)Nc3cccc(-c4cc5ccccc5[nH]4)c3)C2)cn1 (stereo not drawn)	?	11µM*	7.1µM*	?	-33
CCOC(=O)CSC1=Nc2ccccc2C2=NC(CCC(=O)NCc3ccccc3)C(=O)N12 (stereo not drawn)	nt	nt	19%[46.1 µM]	-23%	-4
